Records with an inconclusive call do not appear. Calls of active or inactive are those of the source. Calls come from the whole dose curve; as a rule, active = well fitted inhibition curve with a large enough effect; inconclusive = small, poorly fitted or top-dose-only effect; inactive = no such curve, though single readings can be large or run the other way.

Sequence of Luciferin 4-monooxygenase (Photinus pyralis) (P08659 whole entry, looked up): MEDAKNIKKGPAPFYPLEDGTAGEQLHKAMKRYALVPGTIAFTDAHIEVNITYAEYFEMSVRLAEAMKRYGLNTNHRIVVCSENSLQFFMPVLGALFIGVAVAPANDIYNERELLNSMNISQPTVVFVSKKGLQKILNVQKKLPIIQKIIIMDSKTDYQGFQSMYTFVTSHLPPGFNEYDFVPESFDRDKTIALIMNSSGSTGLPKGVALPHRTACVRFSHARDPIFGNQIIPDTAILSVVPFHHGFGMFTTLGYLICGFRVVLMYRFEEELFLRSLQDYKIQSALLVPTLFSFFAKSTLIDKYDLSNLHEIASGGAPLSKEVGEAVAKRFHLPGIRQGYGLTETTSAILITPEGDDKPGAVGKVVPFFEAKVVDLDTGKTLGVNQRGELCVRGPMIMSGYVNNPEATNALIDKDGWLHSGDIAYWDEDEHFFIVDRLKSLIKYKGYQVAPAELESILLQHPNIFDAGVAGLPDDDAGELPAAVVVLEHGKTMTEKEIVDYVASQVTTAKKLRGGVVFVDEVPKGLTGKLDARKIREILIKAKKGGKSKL

This assay concerns the target Luciferin 4-monooxygenase (Photinus pyralis) (UniProt P08659). As to the kind of experiment: FLuc inhibitory activity for the follow-up compounds in a biochemical assay with a commercial detection reagent - BriteliteTM Plus (PerkinElmer). The conditions noted are these: purified FLuc, Britelite Plus luminescence; series mostly up to 38.3 µM; activity change, negative = inhibition: at the top concentration. The text has this:
NCGC Assay Overview: Firefly (Photinus pyralis) luciferase is one of the most commonly used transcriptional reporters. It is considered one of the more dynamically responsive reporters - that is, responsive to changes in reporter transcription - as it requires no post-translational modifications and is enzymatically active directly after protein synthesis (Wood, 1998). With no endogenous expression in mammalian cells and without the requirement of external excitation, it offers very little background signal, thus generally providing excellent signal to background for most assays. Previous profiling work to determine the prevalence of compounds that affect FLuc enzymatic activity (PubChem AID 411) identified that ~3% of the MLSMR library (then at ~72K) inhibited FLuc (Auld et al., 2008). […] Of the compounds identified in this profile that inhibited FLuc, 151 compounds were selected for further analysis, in an effort to better understand their mode of inhibiting FLuc. The assay described here was to determine the activity of the compounds in a FLuc assay that used a commercial formulation of detection reagent (BriteliteTM Plus; PerkinElmer).
NCGC Assay Protocol Summary: Reagents: Britelite Plus detection reagent; 50mM Tris acetate, pH 7.5; 10nM P. pyralis luciferase (Sigma #L9506) Control compounds used were two known firefly luciferase inhibitors (3-(5-(3-chlorophenyl)-1,2,4-oxadiazol-3-yl)benzoic acid and 5-(2-fluorophenyl)-3-phenyl-1,2,4-oxadiazole), and DMSO. Assay Summary: Three microliters of buffer containing firefly luciferase (final concentrations: 50mM Tris acetate, 10nM P. pyralis luciferase) are dispensed into each well of a Greiner white, solid-bottom 1536-well format plate using a flying reagent dispenser (FRD). These assay plates were then treated with 23nL of compound or DMSO using a Kalypsys pin tool, which allows for delivery of a 12-point intraplate titration of each compound to the assay plate (quantitative HTS), with final compound concentrations ranging from approximately ~38uM to 0.2nM. Three microliters of 2X Britelite Plus detection reagent was then delivered by FRD to each well. Luciferase activity was then measured using a ViewLux CCD imager (PerkinElmer), with an average exposure time of 2-30 seconds (2X binning, medium/high gain).
As for `COc1ccc2nc(NC(=O)c3ccco3)sc2c1`, the Potency is 1.59 µM (active).

In the case of `Cc1ccc(S(=O)(=O)N2CCOCC2)cc1C(=O)Nc1ccccc1C(=O)O`, the “activity change, negative = inhibition” value is -25.2% (inactive).

Take `COc1ccc2nc(NC(=O)c3ccc(S(=O)(=O)N4CCCC(C)C4)cc3)sc2c1` (stereo not given): the “activity change, negative = inhibition” value was -22.2% (inactive).

`CN(C)S(=O)(=O)c1ccc(C(=O)Nc2ccccc2C(=O)O)cc1`: the “activity change, negative = inhibition” value is -14.3% (inactive).

Regarding `CC(=O)Nc1cccc(C(=O)Nc2ccccc2C(=O)O)c1`, the “activity change, negative = inhibition” value is -23.5% (inactive).

Consider `Cc1cccc(NS(=O)(=O)c2cccc(C(=O)Nc3cccc(C(=O)O)c3)c2)c1`, for which the “activity change, negative = inhibition” value was 11.1% (inactive).

Take `Cc1c(NS(C)(=O)=O)cccc1-c1nc2ccccc2s1`: the “activity change, negative = inhibition” value is -34.5% (inactive).

Take `O=C(Nc1cccc(-c2nc3ccccc3s2)c1)C1=COCCO1`: the “activity change, negative = inhibition” value is -15% (inactive).

In the case of `Nc1ccc(-c2nc3ccc(C(=O)O)cc3s2)cc1`, the Potency is 0.634 µM (active).

For `COc1ccc2nc(NC(=O)c3ccc4ncsc4c3)sc2c1`, the Potency was 25.2 µM (active).

As to `Cc1ccc(C(=O)Nc2cccc(C(=O)O)c2)cc1S(=O)(=O)N1CCOCC1`, the Potency was 11.3 µM (active).

For the compound `O=C(O)c1cccc(NC(=O)c2ccc(S(=O)(=O)c3ccccc3)cc2)c1`, the “activity change, negative = inhibition” value was -14.5% (inactive).

On to `Cc1ccc(S(=O)(=O)N2CCN(C(=O)c3ccccc3-c3nc4ccccc4s3)CC2)c(C)c1`, for which the “activity change, negative = inhibition” value was 14.2% (inactive).

As for `CC(C)(C)NC(=O)c1ccccc1-c1nc2ccccc2s1`, the “activity change, negative = inhibition” value was -6.17% (inactive).

Regarding `O=C(O)c1ccc(NC(=O)c2ccccc2NC(=O)c2cccc(Br)c2)cc1`, the “activity change, negative = inhibition” value is 6.03% (inactive).

As for `O=C(O)c1cccc(NC(=O)c2cccc(S(=O)(=O)Nc3cccc(F)c3)c2)c1`, the “activity change, negative = inhibition” value is -35.2% (inactive).

With `O=C(O)c1ccc(NC(=O)c2cc(S(=O)(=O)N3CCCCC3)c(Cl)cc2Cl)cc1`, the “activity change, negative = inhibition” value is -26.9% (inactive).

As to `CCOc1ccc2nc(NC(=O)c3ccoc3C)sc2c1`, the Potency is 2 µM (active).

On to `CCOc1ccc(C(=O)Nc2ccccc2C(=O)O)cc1`, for which the Potency is 3.56 µM (active).

On to `O=C(O)c1ccccc1NC(=O)c1ccccc1Nc1ccccc1`, for which the “activity change, negative = inhibition” value is -13.6% (inactive).

Take `COc1cc(OC)cc(C(=O)Nc2ccccc2-c2nc3ccccc3s2)c1`: the “activity change, negative = inhibition” value is -29.1% (inactive).

As to `O=C(Nc1ccccc1C(=O)Nc1ccccc1C(=O)O)c1ccccc1`, the “activity change, negative = inhibition” value is 2.67% (inactive).

For the compound `Nc1ccc(C(=O)Nc2ccccc2C(=O)O)cc1`, the Potency is 11.3 µM (active).

In the case of `COc1ccc2nc(NC(=O)c3cccs3)sc2c1`, the “activity change, negative = inhibition” value is -16.2% (inactive).

With `O=C(O)c1cccc(NC(=O)c2ccc(Cl)c(S(=O)(=O)N3CCCCCC3)c2)c1`, the Potency was 3.18 µM (active).

As for `Cc1ccc2nc(-c3ccc(N)cc3)sc2c1`, the Potency is 0.895 µM (active).

As for `Nc1ccc(-c2nc3ccc(N)cc3s2)cc1`, the Potency was 0.565 µM (active).

On to `Cc1ccc(C(=O)Nc2cccc(C(=O)O)c2)cc1S(=O)(=O)N1CCCC1`, for which the Potency is 2.25 µM (active).

With `COc1ccc(C(=O)Nc2cccc(C(=O)O)c2)cc1S(=O)(=O)N1CCCC1`, the “activity change, negative = inhibition” value is -21.3% (inactive).

In the case of `COc1ccccc1C(=O)Nc1ccc(C(=O)O)cc1`, the “activity change, negative = inhibition” value is 4.95% (inactive).

In the case of `Cc1cccc(C(=O)Nc2ccc(-c3nc4ccccc4s3)cc2Cl)c1`, the “activity change, negative = inhibition” value was -20.5% (inactive).

`CCOc1ccc(C(=O)Nc2cccc(C(=O)O)c2)cc1Cl`: the Potency is 7.11 µM (active).

Consider `CCOc1ccc2nc(NC(=O)c3ccccn3)sc2c1`, for which the Potency is 0.895 µM (active).

For `O=C(O)c1cccc(NC(=O)c2cccc(NC(=O)C3CCCO3)c2)c1` (stereo not given), the Potency was 11.3 µM (active).

With `O=C(Nc1ccccc1C(=O)O)c1cccc(NC(=O)c2ccccc2Cl)c1`, the “activity change, negative = inhibition” value was -1.17% (inactive).

For the compound `O=C(O)c1cccc(NC(=O)c2ccccc2NC(=O)c2ccco2)c1`, the “activity change, negative = inhibition” value is -7.53% (inactive).

On to `Cc1ccc(C(=O)Nc2ccc(C(=O)O)cc2)cc1S(=O)(=O)NCc1ccccc1`, for which the “activity change, negative = inhibition” value is -0.493% (inactive).

`CCn1c(C)nc2cc(-c3nc4n(n3)Cc3ccccc3-4)ccc21`: the Potency is 0.0711 µM (active).

Take `COc1ccc(C(=O)Nc2ccccc2C(=O)Nc2ccc(C(=O)O)cc2)cc1`: the Potency is 14.2 µM (active).

In the case of `c1ccc2sc(-c3ccc4c(c3)OCO4)nc2c1`, the Potency was 1.79 µM (active).

Values taken from PubChem BioAssay AID602474 (National Center for Advancing Translational Sciences (NCATS), 2012).
